# A selection: hits, their analogues and other compounds. The true share with any hit is near 3.8%.
# TGFb inhibitor: inhibitors of TGF-b signaling; Potency, µM (top dose mostly 46.1 µM), for inactives: at the top dose activity, negative = inhibition, most hits filed as inhibitors; AID 588855; HepG2 CAGA-GFP TGF-b/SMAD3 reporter, GFP fluorescence, 18 h; TGF-beta stimulated, 500 pg/mL final; actives 1.2% (n = 410,000); further: on the % scale 0 is the no-effect control and ±100 the full control effect; nearly all actives have a fitted effect of over 65% in size
#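 HEPG2 CAGA-GFP, 1000 cells/well; 2 h settle, 37 C; cpd via pin tool; TGF-b 500 pg/mL final; 18 h, 37 C; GFP imaging ex488/em500-530; %Activity normalised to -TGF-b and +DMSO controls; CRC fit, curve class.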
# ATXN2 expr inh: ATXN2 expression inhibition. HEK-293 ATXN2-luciferase reporter, luminescence, 24 h. Potency, µM (titrated, usually from 57 µM), for inactives: top-dose activity change, negative = inhibition, usual class: inhibitors. actives 0.72% (n = 360,000). AID 1745845; further: on the % scale 0 is the no-effect control and ±100 the full control effect; nearly all actives have a fitted effect of over 55% in size
#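 qHTS (up to 57 uM final) was run with 24 h compound exposure of reporter cells at 37 °C. Each well was multiplexed: SteadyGlo luminescence measured ATXN2-luciferase expression after a fluorogenic Gly-Phe-AFC viability readout (25 uM final).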
# S2 tox: cell viability loss in ATXN counter-screen | S2 cells (HEK-293 line with an ATXN2-luciferase reporter) viability, CellTiter-Fluor protease fluorescence, 24 h | Potency, µM (doses to about 56.7 µM), usual class: cytotoxic | actives 0.49% (n = 400,000) | AID 651635; further: nearly all actives have a fitted effect of over 40% in size
# A549 viability: A549 cytotoxicity, counter-screen for Nrf2 inhibitors. AID 504648. actives 0.16% (n = 390,000). A549 ARE-Fluc cells, CellTiter-Fluor viability, 18-24 h. Potency, µM (series often up to 46 µM), for inactives: at the highest dose activity change, negative = cytotoxicity, most hits filed as inhibitors; further: on the % scale 0 is the no-effect control and ±100 the full control effect
#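 A549 ARE-Fluc cells in 5% FBS OPTI-MEM, 5000 cells/well, rested 2 h then exposed to compounds in concentration-response for 18-24 h at 37 °C. Viability by CellTiter-Fluor fluorescence (Ex 405/Em 525) after 30 min; luciferase luminescence (BugLite, 15 min, RT) read afterwards.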
# HepG2 tox: counter-screen for TGF-b inhibitors: cytotoxicity in HepG2 cells | Potency, µM (highest dose often 46.1 µM), inactives show top-dose activity change, negative = cytotoxicity, most hits filed as cytotoxic | actives 0.76% (n = 410,000) | HepG2 CAGA-GFP viability, ATP luminescence, 18 h
#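 CellTiter-Glo luminescence gave cytotoxicity after 18 hours at 37 degrees C. The cells were HepG2 CAGA-GFP in 1% FBS DMEM, stimulated with 500 pg/mL TGF-beta after compound addition. %Activity was normalised to no-cell wells (complete cell-killing) and DMSO (no toxicity), and curves were fitted and classified.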
# Nrf2 block: inhibitors of Nrf2 signaling | AID 504444 | Potency, µM (titrated, usually from 46 µM), for inactives: at the highest dose activity change, negative = inhibition, most hits filed as inhibitors | actives 2.1% (n = 360,000) | A549 ARE-Fluc reporter, luciferase luminescence, 18-24 h; further: on the % scale 0 is the no-effect control and ±100 the full control effect; nearly all actives have a fitted effect of over 60% in size
#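 Concentration-response testing used A549 ARE_Fluc cells at 5000 cells/well. Following an 18-24 h compound incubation, viability was read by fluorescence (Ex 405/Em 525) and luciferase output by luminescence.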
# * hit, by the source's call; i = inactive; ? = inconclusive; / = no result given; ! = a repeat was not active. The call rests on the fitted dose curve; in most records, active means well fitted curve in the direction sought with a large enough effect; inconclusive means small, poorly fitted or top-dose-only effect, or another doubt; inactive means no such curve, though single readings can be large; an effect the other way counts as inactive or inconclusive. Potency means the concentration at half of the fitted maximal effect.
SMILES,TGFb inhibitor,ATXN2 expr inh,S2 tox,A549 viability,HepG2 tox,Nrf2 block
O=C(C1CCCN(S(=O)(=O)c2ccc(Br)cc2)C1)N1CCN(Cc2ccccc2)CC1 (centres undefined),?,-25.2%,i,-20.3%,-13.4%,?
Cc1c(CCOC(=O)c2ccc(N3CCOCC3)c([N+](=O)[O-])c2)sc[n+]1CC#N,?,?,?,?,-27.0%,16.4µM*
Cc1ccc2c(c1)C(=O)C(=O)N2Cc1ccc(OC(C)C)cc1,10µM*,?,?,8.3%,-47.7%,2.0%
OC(CNCc1ccc(-c2ccccc2)cc1)c1ccccc1 (centres undefined),?,-38.8%,i,1.6%,22.4µM*,26.7%
Cc1ccc(-c2csc(NC(=O)c3ccc4c(=O)n5c(nc4c3)CCCCC5)n2)cc1,-26.5%,-25.6%,i,11.8%,-3.8%,5.17µM*
C/C(=N\Nc1ccc([N+](=O)[O-])cc1)c1ccc(C#N)cc1,-8.1%,9.6%,i,-4.2%,-19.0%,-18.1%
CCN1CCc2c(sc(-n3cccc3)c2C(C)NC(=O)Nc2ccc(Br)cc2)C1 (centres undefined),10µM*,/,/,7.0%,14.1µM*,?
CN(C)CCNC(=O)c1cccc(-c2cc(NC=O)c3ncc(-c4cccc(C(F)(F)F)c4)n3c2)c1,?,22.4µM*,28.2µM*,/,20µM*,/
Cc1cccc(N2CCN(C(=O)Cn3ncc4c3-c3cc(C)ccc3OC4)CC2C)c1 (centres undefined),?,?,/,-6.4%,-30.4%,-12.0%
FC(F)(F)c1ccc(C2[C@H]3CN(Cc4cccnc4)[C@H](c4ccccc4)C34CC2(c2cccnc2)C4)cc1 (some centres undefined),8.91µM*,?,?,?,-105.3%,25.9µM*
COc1ncnc2c1ncn2CCCNCC(c1ccccc1)c1ccccc1,0.8%,-15.7%,i,/,-20.0%,/
O=C1c2ccccc2C(=O)N1c1ccc(S(=O)(=O)N2CCOCC2)cc1,-0.3%,/,/,1.6%,-2.6%,0.0%
CCOC(=O)CS(=O)(=O)c1nc(-c2ccccc2)cc(C(F)(F)F)n1,?,-31.8%,i,?,-90.2%,?
O=C(Nc1ccc2oc(-c3ccncc3)nc2c1)c1ccc2c(c1)OCCO2,?,-27.3%,i,0.8%,-29.5%,?
COC(=O)c1cccc(NC(=S)NCCC2=CCCCC2)c1,0.0%,-16.4%,i,-8.2%,-22.6%,23.1µM*
O=C(N=Nc1c(O)[nH]c2ccc(Br)cc12)c1cc(-c2cccs2)nc2ccccc12,-3.5%,11.2µM*,10µM*,?,-39.7%,?
O=C(COC(=O)c1ccc([N+](=O)[O-])o1)NCc1ccccc1,?,-7.0%,i,1.3%,-56.6%,0.7%
Cc1ccc(NC(=O)NNC(=O)CN2C(=O)COc3ccccc32)cc1,27.8%,0.7%,i,-4.6%,10.1%,-7.3%
Cc1cc(OCC(=O)Nc2cc(S(=O)(=O)N3CCOCC3)ccc2N2CCCC2)ccc1C(C)C,0.0%,-13.9%,i,-21.5%,2.1%,16.4µM*
CCn1c(=O)c2c(nc3n2CCCN3Cc2ccccc2)n(C)c1=O,?,/,i,-5.8%,-13.9%,-24.3%
O=C(NCC(=O)N1CCN(S(=O)(=O)c2ccc3c(c2)OCCO3)CC1)c1ccccc1Cl,0.0%,-14.5%,i,-3.4%,-2.8%,11.6µM*
COc1ccc(OC)c(S(=O)(=O)Nc2ccc(C)c(C)c2)c1,-0.8%,9.0%,i,0.4%,-13.9%,/
COc1cc(C(=O)N/N=C(\Cc2ncc[nH]2)c2ccccc2)cc(OC)c1OC,11.1%,?,i,?,-21.2%,14.6µM*
O=C(CCN1C(=O)c2ccccc2S1(=O)=O)Nc1ccc2c(c1)OCCO2,1.4%,10.1%,i,1.5%,-8.2%,7.4%
CCn1c(-c2ccccc2)c(C(=O)CCl)c2ccccc21,3.2%,/,3.98µM*,0.2%,8.7%,-25.3%
SMILES,TGFb inhibitor,ATXN2 expr inh,S2 tox,A549 viability,HepG2 tox,Nrf2 block
CC(C)NC1=C(Cl)C(=O)c2ccccc2C1=O,10µM*,-15.8%,?,?,8.91µM*,?
COc1ccccc1/C=C/C1(C(=O)NC2CCCC2)CC(=O)N1c1ccc(F)cc1 (centres undefined),?,17.8µM*,/,?,-27.0%,-32.7%
Cn1c(=O)n(C)c2cc(NS(=O)(=O)c3ccc(C(C)(C)C)cc3)ccc21,-24.3%,-3.7%,i,-6.3%,-8.4%,10.3µM*
Cc1ccc(NC(=S)N(CCN(C)C)C(C)c2ccco2)c(C)c1 (centres undefined),-27.2%,/,i,?,-16.2%,?
CC(O)(c1cccc(F)c1)c1nc(-c2cc(F)cc(F)c2)cs1 (centres undefined),11.2µM*,0.0%,?,/,-64.0%,/
CCc1nc(C)cn1S(=O)(=O)c1cc(Br)ccc1OC,4.7%,-14.6%,i,?,-2.2%,23.1µM*
O=S(=O)(CCSc1nc2ccccc2s1)c1nc2ccccc2s1,?,?,15.8µM*,-16.0%,-96.4%,?
O=C(Nc1ccn(CCCNCC(c2ccccc2)c2ccccc2)c(=O)n1)OCc1ccccc1,15.8µM*,?,?,/,-115.6%,/
CC(C)(C)[C@H]1CCC(=O)N([C@H](CSc2ccccc2)Cc2ccccc2)CC1,11.2µM*!,-14.6%,?,2.0%,-21.0%,-16.7%
Cc1ccc2nc(-c3cccc(-c4nc5ccc(C)cc5o4)n3)oc2c1,28.6%,/,/,-1.4%,8.9%,5.0%
CCN(c1ccccc1)S(=O)(=O)c1nnc(NC(=O)c2ccccc2OC)s1,?,6.8%,i,3.3%,-39.3%,?
O=C(Nc1ccc(N2CCN(C(=O)c3cccs3)CC2)cc1)c1cccc(F)c1,-6.7%,-32.8%,i,7.0%,-6.9%,?
Cc1ccc(NC(=O)C(=O)NCC(c2cccnc2)N2CCOCC2)cc1C (centres undefined),-1.5%,1.7%,i,?,-4.6%,?
COc1ccc(N2CCN(C(=O)c3cc4ccc5cccnc5c4[nH]3)CC2)cc1,-12.3%,/,/,9.8%,-4.4%,5.6%
O=C(CSc1nc(=O)n(Cc2cccnc2)c2c1CCC2)Nc1cccc(Cl)c1,-9.4%,-5.0%,i,6.1%,-1.0%,/
CCOC(=O)N1CCC(NC(=O)CSCc2nc(-c3cccc(OC)c3)oc2C)CC1,?,-11.4%,i,-3.3%,-8.7%,18.4µM*
CCN(CC)C(=O)c1cccc(-c2csc(C(C)(O)c3cccc(F)c3)n2)c1 (centres undefined),?,28.2µM*,?,/,-19.0%,/
CCOc1ccc(NS(=O)(=O)c2ccc(C(=O)N3CCCCCC3)cc2)cc1,-15.9%,-27.6%,i,-15.5%,-16.2%,23.1µM*

# Assay outcomes from PubChem.
